Our source for the AC50 values is PubChem BioAssay AID2284185 (EPA ToxCast).

Activity calls are given as the source filed them. How the source made its calls: active means hit-call score of the fitted dose curve at least 0.9, where 1 is the maximum; inactive means score below 0.9.

human Dopamine Receptor D4.2 Antagonism, DRD4 (gene 1815), sequence (P21917 whole entry, looked up): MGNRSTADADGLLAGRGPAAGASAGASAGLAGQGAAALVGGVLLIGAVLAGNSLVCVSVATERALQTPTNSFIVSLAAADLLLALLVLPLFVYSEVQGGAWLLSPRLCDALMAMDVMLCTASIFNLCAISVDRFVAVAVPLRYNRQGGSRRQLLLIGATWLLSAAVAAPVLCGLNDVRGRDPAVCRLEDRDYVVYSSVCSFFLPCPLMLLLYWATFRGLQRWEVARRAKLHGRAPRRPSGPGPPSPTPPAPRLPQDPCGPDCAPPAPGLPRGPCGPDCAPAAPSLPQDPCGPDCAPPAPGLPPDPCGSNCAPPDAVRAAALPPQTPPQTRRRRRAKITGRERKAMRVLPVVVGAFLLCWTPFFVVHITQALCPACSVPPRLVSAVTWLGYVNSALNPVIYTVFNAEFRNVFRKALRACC

The target in this assay is human Dopamine Receptor D4.2 Antagonism, DRD4 (gene 1815) (UniProt P21917). The assay is described as follows: ERF_TW_GPCR_hDRD4: Eurofins (ERF) G Protein-Coupled Receptor (GPCR) Radioligand Binding LeadHunter Assay for human Dopamine Receptor D4.2 Antagonism. Here is the method:
ERF_TW_GPCR_hDRD4 is a biochemical, single-readout assay that uses extracted gene-proteins in a cell-free assay. Measurements were taken 2 hour after chemical dosing in a 96-well plate. See D4.2 Human Dopamine GPCR Binding (Antagonist Radioligand) Assay, Panlabs.ERF_TW_GPCR_hDRD4 is an assay component calculated from the ERF_TW_GPCR_hDRD4 assay. It is designed to measure radioligand binding using a type of binding reporter as detected by scintillation counting with radiometry technology.Data from the assay component ERF_TW_GPCR_hDRD4 was analyzed at the assay endpoint, ERF_TW_GPCR_hDRD4, in the positive analysis fitting direction relative to DMSO as the negative control and baseline of activity. Using a type of binding reporter, loss-of-signal activity can be used to understand changes in binding as they relate to gene DRD4. To generalize the intended target to other relatable targets, this assay endpoint is annotated to the gpcr intended target family, where the subfamily is dopamine.
Human recombiant cells are prepared in Tris-HCl buffer pH 7.4. A 24 ug aliquot is incubated with 0.5 nM [3H] Spiperone for 2 hours at 25C. Non-specific binding is estimated in the presence of 10 uM Haloperidol.
`O=C(/C=C/c1ccc(O)cc1)CC(=O)/C=C/c1ccc(O)cc1`: the half-maximal activity concentration (AC50) is 1.12 µM (active).
